# Structures can show the parent of a compound that is named as a salt. Where two headings read alike, the source gives them in different places. The campaign covered roughly 5,300 compounds. About 130 (2.5%) showed an effect of 50% or more. Shown is part of a subset that was picked to be rich in strong results.
# Test system: M. mycetomatis strain mm55
# Details: primary screen, metabolic activity vs growth control, 96 h, 2 µM, inhibitor
# [1] = Madurella mycetomatis metabolic activity at 2µM (%)
compound,measurement,setting,value
"CN1C(C(=O)Nc2ccccn2)C(=O)c2sccc2S1(=O)=O (stereo not drawn) [ONC0002886, tenoxicam]",% viability,,126.3%
"CC(=O)OCC1=C(C(=O)O)N2C(=O)[C@@H](NC(=O)CSC(=NC(C)C)NC(C)C)[C@H]2SC1 [ONC0003427, cefathiamidine]",% viability,,77.15%
"CC1=C(CCC(=O)O)c2cc3[nH]c(cc4nc(cc5[nH]c(cc1n2)c(C)c5C(C)O)C(C)=C4C(C)O)c(C)c3CCC(=O)O (stereo not drawn) [ONC0002122, hematoporphyrin]",% viability,,86.42%
"Clc1ccc(C(Cn2ccnc2)OCc2ccc(Sc3ccccc3)cc2)c(Cl)c1 (stereo not drawn) [ONC0004926, fenticonazole nitrate]",% viability,,131.8%
"N=C(N)c1cc2ccc(OC(=O)c3cccs3)cc2s1 [ONC0004238, bcx 1470 methanesulfonate]",% viability,,62.8%
C[C@@H](c1nc(-c2ccc(C#N)cc2)cs1)[C@](O)(Cn1cncn1)c1ccc(F)cc1F [Ravuconazole],% viability,,0.9972%
"C#C[C@]1(O)CC[C@H]2[C@@H]3CCC4=CC(=NO)CC[C@@H]4[C@H]3CC[C@@]21CC (mixture of isomers) [ONC0000953, norgestimate metabolite norelgestromin]",% viability,,67.65%
"CN(C)c1ccc2c(c1)Sc1cc(N(C)C)ccc1N2.CS(=O)(=O)O [ONC0001830, leucomethylene blue mesylate]",% viability,,74.38%
"[H]/N=C(/N)c1ccc(NCc2nc3cc(C(=O)N(CCC(=O)O)c4ccccn4)ccc3n2C)cc1 [ONC0004940, bibr 953 dabigatran etexilate pradaxa]",% viability,,81.22%
"CC1(C)S[C@@H]2C(N3C(=O)[C@@H](c4ccccc4)NC3(C)C)C(=O)N2[C@H]1C(=O)O (stereo partly drawn) [ONC0000520, hetacillin potassium]",% viability,,62.89%
"COC[C@H](NC(=O)c1cnc(C)s1)C(=O)N[C@@H](COC)C(=O)N[C@@H](Cc1ccccc1)C(=O)C1(C)CO1 (stereo partly drawn) [ONC0004389, oprozomib onx 0912]",% viability,,101.4%
"O=C(Nc1ccc(C(O)(C(F)(F)F)C(F)(F)F)cc1)c1ccc(C(F)(F)F)cc1 [ONC0000412, sr1078]",% viability,,46.34%
"C[C@H](NC(=O)C(C)(C)Oc1ccc(C(F)(F)F)cn1)[C@@H](Cc1ccc(Cl)cc1)c1cccc(C#N)c1 [ONC0002066, taranabant]",% viability,,72.16%
"Fc1ccc(-c2nc(-c3c(F)cccc3F)[nH]c2-c2ccncc2)cc1 [ONC0000887, ta01]",% viability,,46.48%
CC(C)(C)c1ccc(S(=O)(=O)/C=C/C#N)cc1 [bay117085],% viability,,1.843%
"CC(C)C[C@H](NC(=O)CN(C)C(=O)[C@H](Cc1ccccc1)NC(=O)[C@H](Cc1ccccc1)NC(=O)[C@H](CCC(N)=O)NC(=O)[C@H](CCC(N)=O)NC(=O)[C@@H]1CCCN1C(=O)[C@H](CCCCN)NC(=O)[C@@H]1CCCN1C(=O)[C@@H](N)CCCNC(=N)N)C(=O)N[C@@H](CCS(C)(=O)=O)C(N)=O [ONC0003648, sar9meto211substance p]",% viability,,64.96%
"COc1ccc(CCCOC(Cn2ccnc2)c2ccc(OC)cc2)cc1 (stereo not drawn) [ONC0000065, skf96365]",% viability,,143.6%
"N[C@@H](CC(=O)NO)C(=O)O [ONC0005577, lasparaginenhydroxy]",% viability,,46.79%
"CC(Nc1ncnc2nc[nH]c12)c1cc2ccc(F)cc2nc1-c1ccccn1 (stereo not drawn) [ONC0004426, amg319]",% viability,,156.7%
"NCCCCCCCCCCNS(=O)(=O)c1cccc2c(Cl)cccc12 [ONC0002708, a7]",% viability,,47.48%
"[H]/N=C(\N/C(=N/[H])NCCCCCCNC(=N)NC(=N)Nc1ccc(Cl)cc1)Nc1ccc(Cl)cc1 [ONC0000326, chlorhexidine dihydrochloride]",% viability,,77.24%
"NCCNc1ccc(NCCN)c2c1C(=O)c1ccncc1C2=O.O=C(O)/C=C\C(=O)O.O=C(O)/C=C\C(=O)O [ONC0000916, pixantrone dimaleate]",% viability,,85.22%
"O=C(Nc1c[nH]nc1-c1nc2cc(CN3CCOCC3)ccc2[nH]1)NC1CC1 [ONC0004692, at9283]",% viability,,87.23%
"Cn1cnc(=N)c2nc[nH]c21 [ONC0004721, 3methyladenine 3ma]",% viability,,115.8%
"C[n+]1cccc(C(=O)O)c1 [ONC0003448, trigonellinehcl]",% viability,,47.48%
"CN1CCOC(c2ccccc2)c2ccccc2C1 (stereo not drawn) [ONC0000697, nefopam]",% viability,,116%
"CC(C)(C)c1cc(C(C)(C)C)c2c(c1)C(O)(C(F)(F)F)C(=O)O2 (stereo not drawn) [ONC0001539, racbhff]",% viability,,123.7%
"COc1ccc(-c2cnc3c(-c4cccc5ncccc45)cnn3c2)cc1 [ONC0002277, chr6494]",% viability,[1],84.04%
Clc1ccc(COC(Cn2ccnc2)c2ccc(Cl)cc2Cl)c(Cl)c1 (stereo not drawn) [Miconazole nitrate],% viability,,2.05%
"CNC[C@H](O)c1cccc(O)c1 [ONC0000459, lphenylephrine hydrochloride]",% viability,,72.58%
"C[S+]([O-])c1ccc(-c2nc(-c3ccncc3)c(-c3ccc(F)cc3)[nH]2)cc1 (stereo not drawn) [ONC0000881, sb203580]",% viability,,87.12%
"C=C1C(=O)O[C@@H]2[C@H]3O[C@]3(C)CC/C=C(\C)CC[C@@H]12 [ONC0002950, parthenolidealternatestereo]",% viability,,150.2%
"Nc1ccc(O)c(C(=O)O)c1 [ONC0002803, mesalamine lialda]",% viability,,82.25%
"C/C(=C\c1csc(C)n1)[C@H]1C[C@@H]2O[C@]2(C)CCC[C@H](C)[C@H](O)[C@@H](C)C(=O)C(C)(C)[C@H](O)CC(=O)O1 [ONC0004615, patupilone epo906 epothilone b]",% viability,,75.3%
"CN/C(=N/CCSCc1nc[nH]c1C)NC#N [ONC0000657, cimetidine]",% viability,,137.7%
"CCOc1cccc(NC(=O)c2ccc(N3CCCC3)c(C(F)(F)F)c2)c1 [ONC0001854, epptb]",% viability,,85.67%
"CO[C@H]1CC[C@H](N2C(=O)CNc3ncc(-c4ccc(C(C)(C)O)nc4)nc32)CC1 [ONC0001106, cc223]",% viability,,54.41%
"C[C@]12CC[C@@H]3c4ccc(O)cc4CC[C@H]3[C@@H]1CC[C@@H]2OC(=O)CCC1CCCC1 [ONC0000738, estradiol cypionate]",% viability,,84.11%
"C[C@]12CC[C@@H]3c4ccc(O)cc4CC[C@H]3[C@@H]1CC[C@@H]2O [ONC0000707, estradiol]",% viability,,85.31%
"Oc1ccc(C2(c3ccccc3F)CCC(F)(F)CC2)cc1 [ONC0000174, ac186]",% viability,,93.25%
"CCNC(=O)c1[nH]nc(-c2cc(Cl)c(O)cc2O)c1-c1ccc(OC)cc1 [ONC0005116, ver49009]",% viability,,88.78%
"O=C(O)Cc1ccc2c(c1)C(=O)c1ccccc1CO2 [ONC0003681, isoxepac]",% viability,,47.44%
C[C@@H](c1ncncc1F)[C@](O)(Cn1cncn1)c1ccc(F)cc1F [Voriconazole],% viability,,2.12%
"O=C(O[C@@H]1C[C@@H]2C[C@@H]3C[C@H](C1)N2CC3=O)c1c[nH]c2ccccc12 [ONC0005492, dolasetron]",% viability,,77.8%
"N#CC(c1ccccc1)(c1ccccc1)c1ccccc1Cl [ONC0000177, tram39]",% viability,,89.73%
"CCCCCCCCCCCCCCOC(=O)c1cccnc1 [ONC0003671, tetradecyl nicotinate]",% viability,,79.3%
"CCCCCC(C)N (stereo not drawn) [ONC0003207, tuaminoheptane sulfate]",% viability,,110.6%
"OC[C@H]1OC(O)C[C@@H](O)[C@@H]1O (mixture of isomers) [ONC0003476, 2deoxyglucose]",% viability,,78.39%
"Nc1ccc(C(=O)O)c(O)c1 [ONC0003334, aminosalicylate sodium]",% viability,,35.29%
"CNCCN(C)Cc1c[nH]nc1-c1ccc(O[C@H]2C[C@H](OCCC3CCOCC3)C2)cc1.Cl [ONC0000962, epz020411 hydrochloride]",% viability,,79.33%
"C=C[C@H]1C[N@@]2CC[C@H]1C[C@@H]2[C@@H](O)c1ccnc2ccc(OC)cc12 [ONC0003347, quinidine gluconate]",% viability,,101.1%
"O=C(O)Cc1ccc(-c2ccccc2)cc1 [ONC0005558, felbinac]",% viability,,137.1%
"C[C@@]1(c2nc3c(C(N)=O)cccc3[nH]2)CCCN1 [ONC0004676, abt888 veliparib]",% viability,,121%
"CSCC[C@H](N)C(=O)O [ONC0005517, lmethionine]",% viability,[1],102.8%

# Reference: PMC12670160, “A drug-repurposing screen of FDA- and EMA-approved drugs identifies two NF-κB inhibitors active against eumycetoma” (Journal of Antimicrobial Chemotherapy, 2025)
